# Reference: the supplement of paper PMC13380429
# Tested on: Vero E6 infected with SARS-CoV-2
# Assay: inhibition of SARS-CoV-2 cytopathic effect; higher = more antiviral protection, active = above 15
# Details: 1 nM; 48 h
row,SMILES,inhibition of SARS-CoV-2 cytopathic effect
1,Cn1nc(C(C)(C)C)cc1C(=O)N[C@@H](Cc1cccc(Cl)c1)C(=O)NCC#N [cathepsin-inhibitor-1],0.51% (inactive)
2,CCCCC[C@H](O)/C=C/[C@H]1[C@H](O)CC(=O)[C@@H]1CCCCCCC(=O)O [alprostadil],1.09% (inactive)
3,Oc1cc(Cl)ccc1Oc1ccc(Cl)cc1Cl [triclosan],-1.92% (inactive)
4,COc1cc(C2Oc3cc([C@H]4Oc5cc(O)cc(O)c5C(=O)[C@@H]4O)ccc3OC2CO)ccc1O (some centres undefined) [silibinin],-0.88% (inactive)
5,CC(C)(C)c1nc(-c2cccc(NS(=O)(=O)c3c(F)cccc3F)c2F)c(-c2ccnc(N)n2)s1 [dabrafenib],-0.66% (inactive)
6,Clc1cccc(SC2CCNCC2)n1 [anpirtoline],-4.7% (inactive)
7,Clc1ccc(COC(Cn2ccnc2)c2ccc(Cl)cc2Cl)c(Cl)c1 (centres undefined) [miconazole],-1.92% (inactive)
8,O=C(NC1(c2ccccc2)CC1)c1c(CN2CCC(N3CCCCC3)CC2)c(-c2cccc(C(F)(F)F)c2)nc2cc(Br)ccc12,1.74% (inactive)
9,O=C(O)/C=C(/CC(=O)O)C(=O)O [cis-aconitic-acid],0.99% (inactive)
10,CC(C)OC(=O)C1=CN(C(=O)c2ccc(F)c(F)c2)CC(C)(C)c2c1[nH]c1ccccc21,-2.29% (inactive)
11,C[C@H](Cc1cc2c(c(C(N)=O)c1)N(CCCO)CC2)NCCOc1ccccc1OCC(F)(F)F [silodosin],3.7% (inactive)
12,O=C(O)c1cc(/N=N/c2ccc(S(=O)(=O)Nc3ccccn3)cc2)ccc1O [sulfasalazine],-0.13% (inactive)
13,CCCN(CCC)C(=O)C(CCC(=O)O)NC(=O)c1ccccc1 (centres undefined) [proglumide],2.27% (inactive)
14,COc1ccc2cccc(CCNC(C)=O)c2c1 [agomelatine],-0.83% (inactive)
15,COc1cc(-c2cc(-c3cccc(O)c3)cnc2N)cc(OC)c1OC,-0.86% (inactive)
16,Cc1ccc(Nc2c(F)cccc2Cl)c(CC(=O)O)c1 [lumiracoxib],-0.15% (inactive)
17,CC(=O)OC[C@H]1O[C@@H](n2ccc(=O)[nH]c2=O)[C@H](OC(C)=O)[C@@H]1OC(C)=O [uridine-triacetate],-1.68% (inactive)
18,CN(Cc1cc(Br)cc(Br)c1N)C1CCCCC1 [bromhexine],0.85% (inactive)
19,Cc1cc(C(C)(C)C)cc(C)c1CC1=NCCN1 [xylometazoline],-7.36% (inactive)
20,OCc1cncc(F)c1 [5-fluoro-3-pyridyl-methanol],-1.88% (inactive)
21,O=C(O)c1ccccc1-c1ccc(C(F)(F)F)cc1 [xenalipin],-4.08% (inactive)
22,CC(C)NCC(O)c1ccccc1Cl (centres undefined) [clorprenaline],2.05% (inactive)
23,C[C@@H](c1ncncc1F)[C@](O)(Cn1cncn1)c1ccc(F)cc1F [voriconazole],0.72% (inactive)
24,O=C(O)C1=CCNCC1 [isoguvacine],0.65% (inactive)
25,Oc1cc2c(cc1O)CN(C(=S)NCCc1ccc(Cl)cc1)CCC2 [capsazepine],-5.03% (inactive)
26,Cn1cnc2c(F)c(Nc3ccc(Br)cc3F)c(C(=O)NOCCO)cc21 [binimetinib],3.85% (inactive)
27,CN(C)/C=N/c1c(I)cc(I)c(CCC(=O)O)c1I [iopodic-acid],-3.57% (inactive)
28,O=C(CBr)N1CC([N+](=O)[O-])([N+](=O)[O-])C1,1.69% (inactive)
29,N#Cc1cn([C@@H]2O[C@H](CO)[C@@H](O)[C@H]2O)c2ncnc(N)c12 [toyocamycin],0.31% (inactive)

# Same assay, conditions: 8.33 nM; 48 h
row,SMILES,inhibition of SARS-CoV-2 cytopathic effect
1,Nc1nc(N)nc(NC2CC2)n1 [cyromazine],-0.52% (inactive)
2,CC(C)(C)NC(=O)N[C@H](C(=O)N1C[C@H]2[C@@H]([C@H]1C(=O)NC(CC1CCC1)C(=O)C(N)=O)C2(C)C)C(C)(C)C (some centres undefined) [Boceprevir],1.1% (inactive)
3,COc1cc2c(cc1OC)-c1cc3nc4ccccc4nc3n1C(C)(C)C2,1.86% (inactive)
4,CCOc1cc([C@@H](CS(C)(=O)=O)N2C(=O)c3cccc(NC(C)=O)c3C2=O)ccc1OC [apremilast],-0.67% (inactive)
5,C=C1/C(=C\C=C2/CCC[C@]3(C)[C@@H]([C@H](C)CCCC(O)(C(F)(F)F)C(F)(F)F)CC[C@@H]23)C[C@@H](O)C[C@@H]1O [falecalcitriol],0.41% (inactive)
6,C1CCN2C[C@@H]3C[C@@H](CN4CCCC[C@@H]34)[C@H]2C1 [sparteine-sulfate],4.17% (inactive)
7,O=C(N[C@@H]1CC[C@@H](c2cccc(F)c2F)CN(CC(F)(F)F)C1=O)N1CCC(n2c(=O)[nH]c3ncccc32)CC1 [telcagepant],6.42% (inactive)
8,CC#CCC(C)[C@H](O)/C=C/[C@@H]1[C@H]2C/C(=C/CCCC(=O)O)C[C@H]2C[C@H]1O (some centres undefined) [iloprost],-1.1% (inactive)
9,O=C(NNc1nc2cc(F)ccc2n2cccc12)c1cnccn1,0.82% (inactive)
10,O=C(c1ccc(C(=O)N2CCC(N3CCCC3)CC2)c(Nc2ccccc2)c1)N1CCC(N2CCCC2)CC1,-1.56% (inactive)
11,COc1cc(NS(=O)(=O)c2ccc(N)cc2)nc(OC)n1 [sulphadimethoxine],-2.06% (inactive)
12,Cn1nc(C(C)(C)C)cc1C(=O)N[C@@H](Cc1cccc(Cl)c1)C(=O)NCC#N [cathepsin-inhibitor-1],1.86% (inactive)
13,CCCCC[C@H](O)/C=C/[C@H]1[C@H](O)CC(=O)[C@@H]1CCCCCCC(=O)O [alprostadil],3.65% (inactive)
14,Oc1cc(Cl)ccc1Oc1ccc(Cl)cc1Cl [triclosan],-0.14% (inactive)
15,COc1cc(C2Oc3cc([C@H]4Oc5cc(O)cc(O)c5C(=O)[C@@H]4O)ccc3OC2CO)ccc1O (some centres undefined) [silibinin],-0.77% (inactive)
16,CC(C)(C)c1nc(-c2cccc(NS(=O)(=O)c3c(F)cccc3F)c2F)c(-c2ccnc(N)n2)s1 [dabrafenib],-0.54% (inactive)
17,Clc1cccc(SC2CCNCC2)n1 [anpirtoline],-4.88% (inactive)
18,Clc1ccc(COC(Cn2ccnc2)c2ccc(Cl)cc2Cl)c(Cl)c1 (centres undefined) [miconazole],0.22% (inactive)
19,O=C(NC1(c2ccccc2)CC1)c1c(CN2CCC(N3CCCCC3)CC2)c(-c2cccc(C(F)(F)F)c2)nc2cc(Br)ccc12,3.71% (inactive)
20,O=C(O)/C=C(/CC(=O)O)C(=O)O [cis-aconitic-acid],0.49% (inactive)

row,SMILES,inhibition of SARS-CoV-2 cytopathic effect
1,CC(C)OC(=O)C1=CN(C(=O)c2ccc(F)c(F)c2)CC(C)(C)c2c1[nH]c1ccccc21,-1.15% (inactive)
2,C[C@H](Cc1cc2c(c(C(N)=O)c1)N(CCCO)CC2)NCCOc1ccccc1OCC(F)(F)F [silodosin],-1.05% (inactive)
3,O=C(O)c1cc(/N=N/c2ccc(S(=O)(=O)Nc3ccccn3)cc2)ccc1O [sulfasalazine],-2.23% (inactive)
4,CCCN(CCC)C(=O)C(CCC(=O)O)NC(=O)c1ccccc1 (centres undefined) [proglumide],-2.46% (inactive)
5,COc1ccc2cccc(CCNC(C)=O)c2c1 [agomelatine],0.82% (inactive)
6,COc1cc(-c2cc(-c3cccc(O)c3)cnc2N)cc(OC)c1OC,-1.83% (inactive)
7,Cc1ccc(Nc2c(F)cccc2Cl)c(CC(=O)O)c1 [lumiracoxib],-0.84% (inactive)
8,CC(=O)OC[C@H]1O[C@@H](n2ccc(=O)[nH]c2=O)[C@H](OC(C)=O)[C@@H]1OC(C)=O [uridine-triacetate],0.37% (inactive)
9,CN(Cc1cc(Br)cc(Br)c1N)C1CCCCC1 [bromhexine],0.02% (inactive)
10,Cc1cc(C(C)(C)C)cc(C)c1CC1=NCCN1 [xylometazoline],-8.77% (inactive)
11,OCc1cncc(F)c1 [5-fluoro-3-pyridyl-methanol],0.14% (inactive)
12,O=C(O)c1ccccc1-c1ccc(C(F)(F)F)cc1 [xenalipin],1.65% (inactive)
13,CC(C)NCC(O)c1ccccc1Cl (centres undefined) [clorprenaline],1% (inactive)
14,C[C@@H](c1ncncc1F)[C@](O)(Cn1cncn1)c1ccc(F)cc1F [voriconazole],2.08% (inactive)
15,O=C(O)C1=CCNCC1 [isoguvacine],0.98% (inactive)
16,Oc1cc2c(cc1O)CN(C(=S)NCCc1ccc(Cl)cc1)CCC2 [capsazepine],-2.95% (inactive)
17,Cn1cnc2c(F)c(Nc3ccc(Br)cc3F)c(C(=O)NOCCO)cc21 [binimetinib],-3.38% (inactive)
18,CN(C)/C=N/c1c(I)cc(I)c(CCC(=O)O)c1I [iopodic-acid],0.15% (inactive)
19,O=C(CBr)N1CC([N+](=O)[O-])([N+](=O)[O-])C1,-0.07% (inactive)
20,N#Cc1cn([C@@H]2O[C@H](CO)[C@@H](O)[C@H]2O)c2ncnc(N)c12 [toyocamycin],2.87% (inactive)
